Assay outcomes as filed in PubChem BioAssay.
Cruzain inh noDet = qHTS Assay for Promiscuous and Specific Inhibitors of Cruzain (without detergent); hit rate 2.3% among 200,000; purified cruzain, Z-FR-AMC fluorescence, no detergent; AID 1476, 2009; Potency, µM, for the others: max response, negative = inhibition, usual class: inhibitors;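 note: plate controls were enzyme without inhibitor for no effect and buffer without enzyme for full effect; nearly all actives have a fitted effect of over 40% in size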
Target sequence (P25779 123-467 limits assumed): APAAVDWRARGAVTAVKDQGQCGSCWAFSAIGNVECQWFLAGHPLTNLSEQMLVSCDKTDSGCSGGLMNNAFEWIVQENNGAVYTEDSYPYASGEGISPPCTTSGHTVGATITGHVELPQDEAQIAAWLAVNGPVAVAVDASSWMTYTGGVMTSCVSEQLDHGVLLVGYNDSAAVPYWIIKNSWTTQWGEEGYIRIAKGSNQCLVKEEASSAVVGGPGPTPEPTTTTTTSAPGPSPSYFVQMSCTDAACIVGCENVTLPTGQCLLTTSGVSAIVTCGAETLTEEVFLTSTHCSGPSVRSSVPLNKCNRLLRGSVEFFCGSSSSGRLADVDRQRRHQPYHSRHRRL
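Detergent-free condition (0.00005% Triton X-100) in acetate buffer pH 5.5 with DTT. 1.5 nM enzyme and compound were pre-mixed 15 min, then 2 uM Z-FR-AMC substrate added; reaction progress from fluorescence change between first and third reads (60 s).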
Cruzain Triton = qHTS Assay for Promiscuous and Specific Inhibitors of Cruzain (with detergent); Cruzipain (Trypanosoma cruzi), P25779; purified cruzain, Z-FR-AMC fluorescence, 0.01% Triton; hit rate 0.43% among 200,000; Potency, µM, for the others: max response, negative = inhibition, most hits filed as inhibitors;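 note: plate controls were neutral wells for no effect and buffer without enzyme for full effect; nearly all actives have a fitted effect of over 40% in size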
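Compounds were screened in titration against cruzain (1.5 nM) with 0.01% Triton X-100 to counter colloidal aggregation. Activity was the AMC fluorescence increase over 60 s after adding 2 uM Z-FR-AMC at pH 5.5.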
NS1 inh = qHTS Assay for Inhibitors of Influenza NS1 Protein Function | Potency, µM (top dose mostly 46.1 µM), inactives show top-dose activity, positive = more growth | hit rate 0.4% among 270,000 | AID 2326, 2010; calls by dose curve; note: actives are rising curves; nearly all actives have a fitted effect of over 50% in size
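Recovery from NS1-induced slow growth read by OD600 in budding yeast switched to galactose assay medium (pH 6.0, -URA) at 1:100 dilution. Compound 23 nl per well; the matching strain lacking NS1 serves as control.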
The depositor's hits bear a star. This is one part of a sample in which hits are shown more often than they occur. Unless noted, calls come from the whole dose curve; as a rule, active = well fitted curve in the direction sought with a large enough effect; inconclusive = small, poorly fitted or top-dose-only effect, or another doubt; inactive = no such curve, though single readings can be large; an effect the other way counts as inactive or inconclusive. Potency is the fitted concentration of half-maximal effect.

O=C=Nc1ccc(Cc2ccc(N=C=O)cc2)cc1 (tested in a mixture with another compound) was read as Cruzain inh noDet 3%, Cruzain Triton 0% and NS1 inh -3%.
O=C=Nc1ccc(Cc2ccc(N=C=O)cc2)cc1 was read as Cruzain inh noDet 16µM* and Cruzain Triton -19%.
Screening COc1ccc(Cn2c(=O)n(Cc3ccco3)c(=O)c3oc4ccccc4c32)cc1 returned Cruzain inh noDet 16% and Cruzain Triton -2%.
Screening O=C(COC(=O)CNC(=O)c1ccc(Cl)cc1)Nc1ccc2c(c1)OCCO2 returned Cruzain inh noDet 10µM*, Cruzain Triton 14µM* and NS1 inh 19%.
`CN(C)c1ccc(-c2cc(NCc3cccnc3)ncn2)cc1` gave Cruzain inh noDet -26% and Cruzain Triton inconclusive.
`COc1ccc(O)c(C(=O)c2cc(C(=O)NCCc3ccccc3)c(=O)n(CCc3ccccc3)c2)c1` gave Cruzain inh noDet -2%, Cruzain Triton -5% and NS1 inh inconclusive.
CCOC(=O)c1c(NC(=O)CSc2nc3ccccc3s2)sc(C(C)=O)c1C was read as Cruzain inh noDet -25%, Cruzain Triton -2% and NS1 inh inconclusive.
`Cc1cc(/C=N/NC(N)=S)c(C)n1-c1ccc(Cl)cc1` gave Cruzain inh noDet inconclusive, Cruzain Triton 28µM* and NS1 inh 14%.
Screening N[C@H](Cc1ccccc1)c1nn[nH]n1 returned Cruzain inh noDet 5%, Cruzain Triton -2% and NS1 inh -5%.
`Cc1sc2nc(CN(C(=O)NC3CCCCC3)C3CCCC3)[nH]c(=O)c2c1C` gave Cruzain inh noDet -3%, Cruzain Triton 8% and NS1 inh -12%.
For CCCCn1c(SCC(=O)NCc2ccco2)nc2c(sc3ccccc32)c1=O the results were Cruzain inh noDet 10µM*, Cruzain Triton -2% and NS1 inh 8%.
For CC(C1CCCC(=O)C1)[N+](=O)[O-] (stereo not given) the results were Cruzain inh noDet -5% and Cruzain Triton 2%.
Screening CCOC(=O)c1c(NC(=O)C(C)N2CCN(S(=O)(=O)c3cccs3)CC2)sc2c1CCC(C)C2 (stereo not given) returned Cruzain inh noDet 7.9µM*, Cruzain Triton -1% and NS1 inh 4%.
Cc1cccc(OCC(=O)NCC(=O)N/N=C/c2ccccc2)c1 was read as NS1 inh 6%.
Screening O=C1CC2(CCCC2)CC(=O)N1CCNC[C@H]1COc2ccccc2O1 returned Cruzain inh noDet 2% and Cruzain Triton -3%.
Screening Fc1ccc(C(c2ccc(F)cc2)N2CCN(C/C=C\c3ccccc3)CC2)cc1 returned Cruzain inh noDet 1% and Cruzain Triton -2%.
Screening COc1ccc(OC)c(NS(=O)(=O)c2ccc(-c3cc(C)no3)s2)c1 returned Cruzain inh noDet -18% and Cruzain Triton -5%.
For CCOC(=O)c1c(S(=O)(=O)N2CCCC(C(=O)NCc3ccc(Cl)cc3)C2)c(C)n(C)c1C (stereo not given) the results were Cruzain inh noDet inconclusive and Cruzain Triton -3%.
Screening O=C(NCCC1=CCCCC1)c1ccc2c(c1)N(Cc1cccc(Cl)c1)C(=O)c1ccccc1S2=O (stereo not given) returned Cruzain inh noDet 13µM* and Cruzain Triton -2%.
Screening COc1ccc(/C=N/NC(=O)c2ccccc2Cl)cc1CSc1nc2ccccc2s1 returned Cruzain inh noDet 16µM*, Cruzain Triton -8% and NS1 inh 14%.
For O=S(=O)(c1ccccc1C(F)(F)F)N1CCN(S(=O)(=O)c2ccccc2C(F)(F)F)CC1 the results were Cruzain inh noDet 20µM*, Cruzain Triton 3% and NS1 inh 1%.
COc1ccc(-c2cc(C(F)(F)F)nc(N3CCCCCC3)n2)cc1 was read as Cruzain inh noDet 6%, Cruzain Triton -1% and NS1 inh 0%.
`CC(C)c1ccc(OCC(=O)NC(=S)Nc2ccc3c4c(cccc24)CC3)cc1` gave Cruzain inh noDet 25µM*, Cruzain Triton 1% and NS1 inh 6%.
Cc1ccc(NC(=O)NCc2ccc3c(c2)CCN3C(=O)c2ccccc2)c(Cl)c1 was read as Cruzain inh noDet -23% and Cruzain Triton -4%.
For CCc1ccccc1Nc1nn2c(=O)c3ccc(C(=O)NCc4ccccn4)cc3nc2s1 the results were NS1 inh 3%.
For O=C(Nc1ccc(F)cc1F)c1cc2c(=O)n3ccccc3nc2s1 the results were Cruzain inh noDet 1% and Cruzain Triton -2%.
N/C(=N\c1nc(CSc2ccc(Cl)cc2)cc(=O)[nH]1)Nc1cccc2ccccc12 was read as Cruzain inh noDet 10µM*, Cruzain Triton -4% and NS1 inh 5%.
Cc1cc(C)c(S(=O)(=O)Nc2ccc(-c3ccc(N4CCCCC4)nn3)cc2)c(C)c1 was read as Cruzain inh noDet -4% and Cruzain Triton -5%.
